Results taken from PubChem BioAssay (EPA / NIEHS).
Values joined by “and” are separate entries in the source; they are usually repeats but may differ in a detail not shown here. Identical values can stand only once. A structure can be active in one record and inactive in another. Active and inactive are the calls of the source. Rule for the calls: active = hit-call score of the fitted dose curve at least 0.9, where 1 is the maximum; inactive = score below 0.9.

How the values were obtained:
[1] = read-out: Matrix Metallopeptidase 9 (MMP9), MMP9 (gene 4318); experiment: BSK_BE3C_MMP9: BioMAP Diversity Plus: BE3C Assay for Matrix Metallopeptidase 9 (MMP9) Biomarker Activity (AID 2284283); conditions: primary human bronchial epithelial cells
Method in brief: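 MMP9 is measured by ELISA after a 24 h compound exposure of primary human bronchial epithelial cultures. Parallel SRB staining gives overt cytotoxicity. Values fitted in the positive direction against DMSO.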

[2] = read-out: Plasminogen activator inhibitor-1 (PAI1), SERPINE1 (gene 5054); experiment: BSK_CASM3C_PAI1: BioMAP Diversity Plus: CASM3C Assay for Plasminogen activator inhibitor-1 (PAI1) Biomarker Activity (AID 2284284); conditions: primary human coronary artery smooth muscle cells;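 note: PAI-1 protein level measured by ELISA 24 h after dosing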
[3] = read-out: Monocyte Chemoattractant Protein-1 (MCP1), CCL2 (gene 6347); experiment: BSK_hDFCGF_MCP1: BioMAP Diversity Plus: hDFCGF Assay for Monocyte Chemoattractant Protein-1 (MCP1) Biomarker Activity (AID 2284285); conditions: primary human foreskin fibroblasts
Method in brief: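 MCP-1 ELISA readout was taken 24 hours after dosing primary human dermal fibroblasts in the hDFCGF system, with DMSO as baseline. Parallel sulforhodamine B staining of total protein tracked overt cytotoxicity.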

[4] = read-out: Vascular cell adhesion molecule 1 (VCAM1), VCAM1 (gene 7412); experiment: BSK_IMphg_VCAM1: BioMAP Diversity Plus: IMphg Assay for Vascular cell adhesion molecule 1 (VCAM1) Biomarker Activity (AID 2284286); conditions: primary human endothelial cells with macrophages
Method in brief: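 ELISA read-out of VCAM-1 on venular endothelial cell/macrophage co-cultures at 24 h post-treatment, with DMSO as baseline and positive-direction fitting. Parallel sulforhodamine B total-protein staining (560 nm) served as the overt cytotoxicity measure.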

[5] = read-out: Intercellular Adhesion Molecule 1 (ICAM1), ICAM1 (gene 3383); experiment: BSK_hDFCGF_ICAM1: BioMAP Diversity Plus: hDFCGF Assay for Intercellular Adhesion Molecule 1 (ICAM1) Biomarker Activity (AID 2284287); conditions: primary human foreskin fibroblasts
Method in brief: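 ICAM-1 ELISA readout 24 h after dosing, DMSO as baseline, in human dermal foreskin fibroblast cultures. Cytotoxicity checked in parallel wells by SRB staining (0.1% SRB, 10% TCA fixation, 560 nm).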

[6] = read-out: CD40, CD40 (gene 958); experiment: BSK_IMphg_CD40: BioMAP Diversity Plus: IMphg Assay for CD40 Biomarker Activity (AID 2284288); conditions: primary human endothelial cells with macrophages
Method in brief: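 ELISA read-out of cell-surface CD40 at 24 h in human venular endothelial cell/macrophage co-cultures. Activity fitted in the positive direction against DMSO; parallel SRB staining (560 nm) gauges overt cytotoxicity.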

[7] = read-out: TIMP metallopeptidase inhibitor 2 (TIMP2), TIMP2 (gene 7077); experiment: BSK_hDFCGF_TIMP2: BioMAP Diversity Plus: hDFCGF Assay for TIMP metallopeptidase inhibitor 2 (TIMP2) Biomarker Activity (AID 2284289); conditions: primary human foreskin fibroblasts
Method in brief: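 Primary human foreskin fibroblasts in the hDFCGF system, dosed for 24 h; TIMP-2 level measured by ELISA, fitted in the positive direction against DMSO; cytotoxicity checked in parallel by sulforhodamine B total protein staining.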

[8] = read-out: Interleukin-1 alpha (IL1a), IL1A (gene 3552); experiment: BSK_IMphg_IL1a: BioMAP Diversity Plus: IMphg Assay for Interleukin-1 alpha (IL1a) Biomarker Activity (AID 2284290); conditions: primary human endothelial cells with macrophages
Method in brief: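 IL-1α is quantified by ELISA at 24 h in the endothelial/macrophage IMphg co-culture, with gain of signal fitted relative to DMSO. Parallel SRB total-protein staining flags overt toxicity.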

[9] = read-out: E-selectin (Homo sapiens) (UniProt P16581); experiment: BSK_IMphg_ESelectin: BioMAP Diversity Plus: IMphg Assay for Eselectin Biomarker Activity (AID 2284291); conditions: primary human endothelial cells with macrophages
Method in brief: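 Analysed against DMSO baseline in the positive fitting direction, this endpoint is an ELISA read of E-selectin. It comes from human venular endothelial cells co-cultured with macrophages, sampled 24 h post-dose.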

[10] = BSK_IMphg_SRB: Viability Assessment in the BioMAP Diversity Plus: IMphg Assay (AID 2284292); conditions: primary human endothelial cells with macrophages;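 note: measured one day after compound addition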
Method in brief: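 SRB viability endpoint: cultures of human endothelial cells plus macrophages fixed with 10% TCA, stained with 0.1% SRB, read at 560 nm 24 h post-dosing. Only gain-of-signal fitted, relative to DMSO.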

Chain of E-selectin (Homo sapiens) (P16581 whole entry, looked up): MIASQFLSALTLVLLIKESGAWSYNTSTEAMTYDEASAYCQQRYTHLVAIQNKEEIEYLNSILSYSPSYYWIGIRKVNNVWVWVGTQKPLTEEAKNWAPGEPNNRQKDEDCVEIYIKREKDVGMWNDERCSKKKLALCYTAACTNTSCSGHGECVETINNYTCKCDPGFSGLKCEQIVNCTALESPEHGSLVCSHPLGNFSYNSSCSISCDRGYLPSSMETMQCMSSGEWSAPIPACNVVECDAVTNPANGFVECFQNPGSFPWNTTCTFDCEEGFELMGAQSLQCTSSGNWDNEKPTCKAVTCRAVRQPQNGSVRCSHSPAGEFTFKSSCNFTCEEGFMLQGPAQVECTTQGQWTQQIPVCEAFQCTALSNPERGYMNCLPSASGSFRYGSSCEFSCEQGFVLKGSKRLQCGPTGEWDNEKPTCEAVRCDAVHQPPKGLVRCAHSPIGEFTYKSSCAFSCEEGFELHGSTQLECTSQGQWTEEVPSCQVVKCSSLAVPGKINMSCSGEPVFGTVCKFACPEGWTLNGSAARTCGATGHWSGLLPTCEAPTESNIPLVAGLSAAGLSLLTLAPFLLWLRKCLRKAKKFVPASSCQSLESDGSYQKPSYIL

Row | Structure (SMILES) | outcome [1] | outcome [2] | outcome [3] | outcome [4] | outcome [5] | outcome [6] | outcome [7] | outcome [8] | outcome [9] | AC50 [3] | AC50 [7] | AC50 [9] | AC50 [5] | outcome [10]
1 | FC(F)(F)C(F)(F)C(F)(F)C(F)(F)C(F)(F)C(F)(F)C(F)(F)Br | inactive | inactive | inactive | inactive | inactive | inactive | inactive | inactive | inactive |  |  |  |  | 
2 | OCC(F)(F)C(F)(F)C(F)(F)C(F)(F)C(F)(F)C(F)(F)F | inactive | inactive | inactive | inactive | inactive |  | inactive | inactive | inactive | 23 µM (active) | 42.2 µM (active) |  |  | 
3 | O=C(O)C(F)(F)C(F)(F)C(F)(F)C(F)(F)F | inactive | inactive | inactive | inactive | inactive |  | inactive | inactive | inactive |  |  |  |  | 
4 | O=C(O)C(F)(F)C(F)(F)C(F)(F)F | inactive | inactive | inactive | inactive | inactive |  | inactive | inactive | inactive |  |  |  |  | 
5 | O=P(O)(O)OCCC(F)(F)C(F)(F)C(F)(F)C(F)(F)C(F)(F)C(F)(F)F | inactive | inactive | inactive | inactive | inactive |  | inactive | inactive | inactive |  |  | 5.46 µM (active) |  | 
6 | FC(F)(F)C(F)(F)C(F)(F)C(F)(F)C(F)(F)C(F)(F)CCS | inactive | inactive | inactive | inactive | inactive |  | inactive | inactive | inactive |  |  |  |  | 
7 | CCCCCCOC(=O)c1ccccc1O | inactive | inactive |  |  |  |  |  |  |  | 18.2 µM (active) and 22.9 µM (active) | 31.2 µM (active) and 20.2 µM (active) |  | 37.9 µM (active) and 29.9 µM (active) | 
8 | C=CC(F)(F)C(F)(F)C(F)(F)C(F)(F)C(F)(F)C(F)(F)C(F)(F)C(F)(F)C=C | inactive | inactive | inactive | inactive | inactive |  | inactive | inactive | inactive |  |  |  |  | inactive
9 | C=CC(F)(F)C(F)(F)C(F)(F)C(F)(F)C(F)(F)C(F)(F)C(F)(F)C(F)(F)F | inactive | inactive | inactive | inactive | inactive |  | inactive | inactive | inactive |  |  |  |  | inactive
10 | O=C(O)C(F)(F)C(F)(F)C(F)F | inactive | inactive | inactive | inactive | inactive |  | inactive | inactive | inactive |  |  |  |  | inactive
11 | FC(F)(F)C(F)(F)CNCC(F)(F)C(F)(F)F | inactive | inactive | inactive | inactive | inactive |  | inactive | inactive | inactive |  |  |  |  | 
12 | O=C(CC(=O)C(F)(F)C(F)(F)F)C(F)(F)F | inactive | inactive | inactive | inactive | inactive |  | inactive | inactive | inactive |  |  |  |  | 
13 | FC1CC(F)(F)C(F)(F)C1(F)F (stereo not drawn) | inactive | inactive | inactive | inactive | inactive |  | inactive | inactive | inactive |  |  |  |  | 
14 | O=S(=O)(O)C(F)(F)C(F)(F)C(F)(F)C(F)(F)C(F)(F)C(F)(F)C(F)(F)F | inactive | inactive | inactive | inactive | inactive |  | inactive | inactive | inactive |  |  |  |  | 
15 | CC(C)(C)C(=O)CC(=O)C(F)(F)C(F)(F)C(F)(F)F | inactive | inactive | inactive | inactive | inactive |  | inactive | inactive | inactive |  |  |  |  | inactive
16 | FC(F)(F)C(F)(F)C(F)(F)C(F)(F)C(F)(F)C(F)(F)C(F)(F)C(F)(F)F | inactive | inactive | inactive | inactive | inactive |  | inactive | inactive | inactive |  |  |  |  | 
17 | C=C(C)C(=O)OCC(F)(F)C(F)(F)C(F)(F)C(F)(F)C(F)(F)C(F)(F)C(F)(F)F | inactive | inactive | inactive | inactive | inactive |  | inactive | inactive | inactive |  |  |  |  | 
18 | O=C(O)C(F)(F)C(F)(F)OC(F)(F)F | inactive | inactive | inactive | inactive | inactive |  | inactive | inactive | inactive |  |  |  |  | 
19 | OCC(F)(F)C(F)(F)C(F)(F)F | inactive | inactive | inactive | inactive | inactive |  | inactive | inactive | inactive |  |  |  |  | 
20 | FC(F)(F)C(F)(F)C(F)(F)C(F)(F)CCI | inactive | inactive | inactive | inactive | inactive |  | inactive | inactive | inactive |  |  |  |  | 
21 | FC(F)(F)C(F)(F)C(F)(F)C(F)(F)C(F)(F)C(F)(F)CC1CO1 (stereo not drawn) | inactive | inactive | inactive | inactive | inactive |  | inactive | inactive | inactive |  |  |  |  | 
22 | FC(F)(F)C(F)(F)C(F)(F)C(F)(F)C(F)(F)C(F)(F)C(F)(F)I | inactive | inactive | inactive | inactive | inactive |  | inactive | inactive | inactive |  |  |  |  | 
23 | NC(=O)C(F)(F)C(F)(F)C(F)(F)C(F)(F)F | inactive | inactive | inactive | inactive | inactive |  | inactive | inactive | inactive |  |  |  |  | 
24 | O=C(O)C(F)(F)C(F)(F)F | inactive | inactive | inactive | inactive | inactive |  | inactive | inactive | inactive |  |  |  |  | 
25 | FC(F)(F)C(F)(F)C(F)(F)C(F)(F)C(F)(F)CCI | inactive | inactive | inactive | inactive | inactive |  | inactive | inactive | inactive |  |  |  |  | 
26 | O=S(=O)(OCC(F)F)C(F)(F)F | inactive | inactive | inactive | inactive | inactive |  | inactive | inactive | inactive |  |  |  |  | 
27 | COC(=O)CCC(F)(F)C(F)(F)C(F)(F)C(F)(F)F | inactive | inactive | inactive | inactive | inactive |  | inactive | inactive | inactive |  |  |  |  | 
28 | FC(F)(Br)C(F)(F)C(F)(F)C(F)(F)C(F)(F)C(F)(F)Br | inactive | inactive | inactive | inactive | inactive |  | inactive | inactive | inactive |  |  |  |  | inactive
29 | OCCCC(F)(F)C(F)(F)C(F)(F)F | inactive | inactive | inactive | inactive | inactive |  | inactive | inactive | inactive |  |  |  |  | 
